FLuc counter = firefly luciferase modulation, counter-screen for miR-21 project; purified FLuc, Km substrates, luminescence inhibition; Potency, µM (highest dose often 57.5 µM), for inactives: top-dose activity change, negative = inhibition, actives largely listed as inhibitors; P08659; hit rate 6.9% among 360,000;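 also: plate controls were vehicle for no effect and reference inhibitor for full effect; nearly all actives have a fitted effect of over 55% in size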
Target sequence (P08659 whole entry, looked up): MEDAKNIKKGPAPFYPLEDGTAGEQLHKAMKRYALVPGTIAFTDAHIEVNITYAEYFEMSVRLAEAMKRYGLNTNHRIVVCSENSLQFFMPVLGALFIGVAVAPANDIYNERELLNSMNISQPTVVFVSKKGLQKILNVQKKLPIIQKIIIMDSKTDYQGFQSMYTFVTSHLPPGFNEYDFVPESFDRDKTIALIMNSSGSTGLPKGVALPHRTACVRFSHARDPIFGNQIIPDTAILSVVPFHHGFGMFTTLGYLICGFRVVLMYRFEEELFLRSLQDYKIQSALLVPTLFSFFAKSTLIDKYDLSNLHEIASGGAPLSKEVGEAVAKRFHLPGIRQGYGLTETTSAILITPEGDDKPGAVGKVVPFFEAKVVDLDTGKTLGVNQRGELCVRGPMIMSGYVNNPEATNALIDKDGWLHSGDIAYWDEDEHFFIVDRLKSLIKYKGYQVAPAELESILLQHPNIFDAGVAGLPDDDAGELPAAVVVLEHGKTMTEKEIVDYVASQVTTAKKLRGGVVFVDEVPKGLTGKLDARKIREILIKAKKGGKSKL
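Biochemical qHTS of compounds, final roughly 60 µM downward over six points, against 10 nM purified firefly luciferase using Km concentrations of substrates (10 uM D-luciferin, 10 uM ATP) in Tris acetate pH 7.5 buffer; luminescence output.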
ELG1 repair inh = blocks ELG1-dependent DNA repair in HEK293T cells; hit rate 2.3% among 330,000; AID 504467; Potency, µM (highest dose often 46.1 µM), for the others: at the highest dose activity change, negative = inhibition, usual class: inhibitors; HEK293T ELG1-luciferase reporter, luminescence, 16 h; DNA damage induced by 5-fluorouridine; also: % is scaled to controls: 0 for no effect and ±100 for the full control effect; nearly all actives have a fitted effect of over 55% in size
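Step one: seed 2,000 cells per well. Step two: pin-transfer compound or DMSO alongside 5-fluorouridine. Step three: incubate 16 hr, 37 °C, 5% CO2. Step four: add ONE-Glo, wait 30 min, read luminescence.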
NPC1 promoter act = activators of NPC1 promoter | Huh7 NPC1 promoter luciferase reporter, 24 h | hit rate 2.4% among 320,000 | AID 485313 | Potency, µM (doses to about 9.22 µM), inactives show at the top dose activation, most hits filed as activators; also: % of control where 0% means no effect; nearly all actives have a fitted effect of over 60% in size
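In 1536-well qHTS, Huh7 cells harboring an NPC1 promoter–luciferase construct received compound for 24 h; activation was quantified by luminescence following luciferase reagent addition.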
ELG1 genotoxic = genotoxicity induction in ELG1-luciferase HEK293T cells; HEK293T ELG1-luciferase reporter, luminescence, 16 h; Potency, µM (doses to about 46 µM), for inactives: at the highest dose activity change, positive = activation, usual class: activators; hit rate 1.3% among 330,000; AID 504466; also: % of control where 0% means no effect; nearly all actives have a fitted effect of over 60% in size
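Genotoxic stress is detected as increased luminescence from luciferase-tagged ELG1 in HEK293T cells, measured with ONE-Glo after a 16 hr treatment at 37 °C.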
Rab9 prom act = activators of Rab9 promoter. Huh7 Rab9 promoter-luciferase reporter, luminescence, 24 h. Potency, µM (top dose mostly 9.22 µM), inactives show top-dose activation, negative = inhibition, actives largely listed as activators. hit rate 2.8% among 320,000. AID 485297; also: % of control where 0% means no effect; nearly all actives have a fitted effect of over 60% in size
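Steps: seed 1500 Huh7 Rab9-luc cells per well, rest 2 h at 37 °C; add compound in DMSO; incubate 24 h; add luciferase reagent, 10 min ambient; read luminescence.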
SMN2 splice up = enhancers of SMN2 splice variant expression; hit rate 2.8% among 210,000; HEK293 SMN2-luciferase splicing reporter, luminescence, 30-36 h; Potency, µM (highest dose often 46.1 µM), without a hit: at the highest dose activity change, positive = activation, usual class: activators; also: % of control where 0% means no effect; nearly all actives have a fitted effect of over 55% in size
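qHTS luciferase splicing reporter: luminescence rises when SMN2 exon 7 is included in transfected HEK293 cells. Compound exposure lasted 30-36 h at 37C, with 4.5 mM final sodium butyrate as control, followed by a ONE-Glo read.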
* = called active by the depositor. In the library only some 9.2% were active in any assay of this set; here they are far more common. Calls follow the shape of the dose curve; as a rule, active = well fitted curve in the direction sought with a large enough effect; inconclusive = small, poorly fitted or top-dose-only effect, or another doubt; inactive = no such curve, though single readings can be large; an effect the other way counts as inactive or inconclusive. Potency is read from the fitted curve at half-maximal effect.

CC1CCc2sc(NC(=S)NC(=O)c3ccccc3)c(C#N)c2C1 (stereo not drawn) was read as FLuc counter 12µM*, ELG1 repair inh inconclusive, NPC1 promoter act inconclusive, ELG1 genotoxic 10%, Rab9 prom act inconclusive and SMN2 splice up inconclusive.
Screening CCCCOc1ccc(C2=NC(c3ccncc3)=Nc3ccc(OCC)cc3N2)cc1 returned FLuc counter 43% and SMN2 splice up 2%.
`COc1ccc(-c2nc(CN3CCN(c4ncnc5ccccc45)CC3)c(C)o2)c(OC)c1` gave FLuc counter 0%, ELG1 repair inh 7.3µM*, NPC1 promoter act -20%, ELG1 genotoxic -18% and Rab9 prom act -34%.
For Cc1ccc(C(=O)Cn2cnc3ccccc3c2=O)cc1C the results were FLuc counter 19µM* and SMN2 splice up inconclusive.
Screening Cc1ccc(-c2cc(-c3ccccc3)nc(N(C)N)n2)cc1 returned FLuc counter 1%, ELG1 repair inh -2%, NPC1 promoter act -3%, ELG1 genotoxic -3% and Rab9 prom act -5%.
CC(C)(C)c1csc(NC(=O)c2ccc3nccnc3c2)n1 was read as FLuc counter 8.5µM*, ELG1 repair inh inconclusive, NPC1 promoter act 2.5µM*, ELG1 genotoxic 8%, Rab9 prom act 3.5µM* and SMN2 splice up 14%.
For CC(Sc1nc2ccccc2c(=O)n1C)C(=O)Nc1ccc2c(c1)OCCO2 (stereo not drawn) the results were FLuc counter -19%, ELG1 repair inh -22%, NPC1 promoter act -15%, ELG1 genotoxic -3% and Rab9 prom act -25%.
`Cc1csc(NC(=O)C2COc3ccccc3O2)n1` (stereo not drawn) gave FLuc counter 1.2µM*, ELG1 repair inh inconclusive, NPC1 promoter act inconclusive, ELG1 genotoxic 0.52µM*, Rab9 prom act 0.45µM* and SMN2 splice up inconclusive.
Cc1ccc(NC(=O)Cn2ncc(Cl)c(Cl)c2=O)cc1S(=O)(=O)N1CCCCC1 was read as FLuc counter -7%, ELG1 repair inh 15µM*, NPC1 promoter act -40%, ELG1 genotoxic -6% and Rab9 prom act -38%.
COc1ccc(C2CC(c3ccc4ccccc4c3OC(C)=O)=NN2C(C)=O)cc1 (stereo not drawn) was read as FLuc counter -1%, ELG1 repair inh inconclusive, NPC1 promoter act 4µM*, ELG1 genotoxic inconclusive and Rab9 prom act 4µM*.
For Cn1c(=O)n(C)c2cc(CNCc3ccc(C(=O)O)cc3)ccc21 the results were FLuc counter 2%.
`C=CCN(CC=C)C(=O)c1ccc(OC2CCN(C(C)=O)CC2)c(OC)c1` gave FLuc counter 0%, ELG1 repair inh inconclusive, NPC1 promoter act 1%, ELG1 genotoxic 5% and Rab9 prom act 3%.
`Cc1ccc(-c2cc(C(=O)NCc3ccco3)c3ccccc3n2)s1` gave FLuc counter 12µM*, ELG1 repair inh -13%, NPC1 promoter act 1%, ELG1 genotoxic -4%, Rab9 prom act 5% and SMN2 splice up -14%.
O=C(CSc1ncccc1C(=O)Oc1ccccc1Cl)Nc1ccccc1Cl was read as FLuc counter -16%.
Screening COc1ccc(CN2C(=O)c3ccccc3C(/C=N\OCc3ccc(C)cc3)C2=O)cc1 (stereo not drawn) returned FLuc counter 17µM*, ELG1 repair inh 10%, NPC1 promoter act 5%, ELG1 genotoxic -7%, Rab9 prom act 3% and SMN2 splice up -19%.
For O=C(CSc1nnc(-c2ccncc2)n1Cc1ccco1)N1c2ccccc2Sc2ccc(Cl)cc21 the results were FLuc counter 2%, ELG1 repair inh 23µM*, NPC1 promoter act -13%, ELG1 genotoxic -5%, Rab9 prom act -5% and SMN2 splice up -46%.
For O=C(COc1ccc(-c2ccccc2)cc1)Nc1cccnc1 the results were FLuc counter 5.4µM*, ELG1 repair inh inconclusive, NPC1 promoter act -12%, ELG1 genotoxic 17% and Rab9 prom act -3%.
`CN1C2CCC1/C(=C\c1ccc(F)cc1)C(=O)/C2=C/c1ccc(F)cc1` gave FLuc counter -1%, ELG1 repair inh 18µM*, NPC1 promoter act 4%, ELG1 genotoxic 0%, Rab9 prom act -4% and SMN2 splice up -39%.
Screening CCC(=O)Nc1nc(C)c(-c2csc(Nc3cccc(O)c3)n2)s1 returned FLuc counter 11µM*, ELG1 repair inh 2.6µM*, NPC1 promoter act 13%, ELG1 genotoxic -9% and Rab9 prom act 2%.
`CCOc1ccc2nc(NC(=O)CSc3ccccc3)sc2c1` gave FLuc counter 21µM*, ELG1 repair inh 6%, NPC1 promoter act 22%, ELG1 genotoxic 13%, Rab9 prom act 12% and SMN2 splice up inconclusive.
For CC1CCCCN1CC(O)COCc1ccccc1 (stereo not drawn) the results were FLuc counter -2%, ELG1 repair inh 20%, NPC1 promoter act 0%, ELG1 genotoxic 6% and Rab9 prom act -2%.
COc1ccc2[nH]c(=O)cc(C(=O)O)c2c1 was read as FLuc counter -4%, ELG1 repair inh -1%, NPC1 promoter act -5%, ELG1 genotoxic 0%, Rab9 prom act -12% and SMN2 splice up -4%.
`CCc1ccc(CNC(=O)CCc2c(C)nn(-c3ccc(N4CCCCC4)nn3)c2C)cc1` gave FLuc counter -19%.
Screening Cc1ccc(CNC(=O)c2cccc3c2C(=O)c2ccc(N4CCOCC4)cc2S3(=O)=O)cc1 returned FLuc counter -2%, ELG1 repair inh 12µM*, NPC1 promoter act 0%, ELG1 genotoxic -7% and Rab9 prom act -4%.
COc1ccc(C(=O)N2CCCC(c3ccccc3)C2)cc1 (stereo not drawn) was read as FLuc counter -2%, ELG1 repair inh 4%, NPC1 promoter act 1%, ELG1 genotoxic 1%, Rab9 prom act 1% and SMN2 splice up -9%.
O=C(/C=C/c1ccc(F)cc1)c1ccc(N2CCOCC2)cc1 was read as FLuc counter 1.2µM*, ELG1 repair inh 15%, NPC1 promoter act 6%, ELG1 genotoxic 4% and Rab9 prom act 26%.
`Cc1ccc(CNC(=O)N2CCC(CN3CCC(C)CC3)CC2)cc1` gave FLuc counter 4%.

Assay outcomes (PubChem BioAssay)
